# According to PubChem BioAssay AID2314 (National Center for Advancing Translational Sciences (NCATS), 2010):
# Out of some 300,000 compounds screened, about 37,000 (12%) were called active. For the sample, actives were picked, then their nearest neighbours and some compounds at random. Unmarked numbers belong to inactive results. Cut-off read from the data, not from the text of the source: active = max response mostly above about 13% (no sharp cut-off); inactive = mostly below about 14%.
# Experiment: Cycloheximide Counterscreen for Small Molecule Inhibitors of Shiga Toxin; note: read at 38.3 µM for the half of the compounds with a filed dose; 0% is about no effect
# Settings: cell reporter, cycloheximide protein synthesis inhibition counterscreen; stronger effect = higher value
row,SMILES,max response
1,COc1ccc(-c2cc(C(=O)NC(Cc3c[nH]c4ccccc34)C(=O)O)c(C)o2)cc1OC (stereo not given),32.9% (active)
2,CCCCN1C(=O)/C(=C2/C=CC=CN2C)SC1=S,18.7% (active)
3,CCCCOC(=O)c1[nH]c(C)c(C(=O)OC)c1C,60.6% (active)
4,COc1ccccc1C1C(C#N)=C(N)Oc2c1c(-c1ccccc1)nn2-c1ccccc1 (stereo not given),10.5%
5,CCc1ccc(NC(=O)CS(=O)CC(=O)N2CCN(c3ccccc3F)CC2)cc1 (stereo not given),3.43%
6,O=C(CC(NC(=O)c1ccccc1)c1ccccc1)Nc1ccc(F)c(F)c1 (stereo not given),1.73%
7,COc1ccc(OC(C)C(=O)NCCc2nc3ccccc3[nH]2)cc1 (stereo not given),-2.98%
8,CC(C)CC(=O)N1CCN(Cc2ccccc2Br)CC1,-2%
9,O=C(NC1CCCC1)c1cc(-c2ccccc2)on1,30.6% (active)
10,Cn1ccnc1SCC(=O)Nc1ccc2c(c1)OCCO2,18%
11,COc1cccc(NC(=S)N(Cc2ccc(C)cc2)Cc2ccccn2)c1,0.648%
12,CC(=O)Nc1cccc(-c2cnc3ccccc3n2)c1,34.8% (active)
13,CSc1ccccc1NC(=O)Cc1ccc(Br)cc1,-3.62%
14,COc1ccc(N2C(=O)/C(=C\c3ccco3)N=C2SCC(N)=O)cc1Cl,1.81%
15,Cc1ccc(-c2nnc(-c3ccc(NC(=O)c4cccs4)cc3)o2)cc1,-3.98%
16,COc1ccc(-c2csc3ncnc(N4CCN(S(=O)(=O)c5ccccc5C#N)CC4)c23)cc1,-2.23%
17,Cc1cccc(OCC(O)CN2CCN(CCN3C(=O)c4cccc5cccc(c45)C3=O)CC2)c1C (stereo not given),-8.1%
18,Fc1ccc2[nH]c3c(N4CCSCC4)ncnc3c2c1,5.04%
19,Cc1cccc([C@@H]2[C@@H]3C(=O)N(C)C(=O)[C@@H]3[C@@H]3C(=O)Nc4ccccc4C(=O)N23)c1,1.14%
20,CCOC(=O)/C=C/C(=O)OCC(=O)NC(c1ccccc1)c1ccccc1,19.8% (active)
21,COc1cccc(CNC(=O)CN(C)S(=O)(=O)c2ccc3c(c2)c(=O)n(C)c(=O)n3C)c1,-2.54%
22,Cc1ccccc1CNC(=O)CCC(=O)N1Cc2ccccc2Oc2ncccc21,-2.36%
23,COc1ccc(NC(=O)c2c(C)oc3c2CCCC3)cc1,23.1% (active)
24,Cc1ccc(-c2cn(S(=O)(=O)c3cccc([N+](=O)[O-])c3)nc2N)cc1,-2.07%

row,SMILES,max response
1,CC(C)c1nc(CNC(=O)CC2C(=O)NCCN2Cc2cccc(F)c2F)cs1 (stereo not given),-2.45%
2,O=C(NN1C(=O)C2C3C=CC(C4CC34)C2C1=O)c1ccc(Cl)cc1 (stereo not given),3.35%
3,Nc1nc(SCC(=O)N2CCN(S(=O)(=O)c3ccc(Cl)cc3)CC2)n[nH]1,6.07%
4,CC(C)(C)c1nc2ccccc2c(=O)n1N1C(=O)c2ccccc2C1=O,-2.32%
5,CN(CC(=O)Nc1ccccc1[N+](=O)[O-])Cc1ccc(Br)cc1,7.65%
6,N/C(=N\OC(=O)COc1ccc([N+](=O)[O-])cc1)c1ccc(Br)cc1,6.76%
7,COc1ccccc1NC1=NC(c2ccc(Cl)cc2)N=C(N)N1 (stereo not given),2.63%
8,COc1ccc(CCOC(=O)CNC(=O)c2ccc(Cl)cc2Cl)cc1,7.31%
9,CSc1ncccc1C(=O)NC1CCCCCC1,19.5%
10,O=C(c1ccco1)N1CCN(C(=O)c2cc(-c3ccccc3F)no2)CC1,24.9% (active)
11,CCOc1cc(-c2noc(CCC(=O)N3CCOCC3)n2)ccc1OC,-0.629%
12,O=C(NCc1ccco1)c1cccn2c(=O)c3c4c(sc3nc12)CCCC4,13.5%
13,O=C1CC(C(F)(F)C(F)(F)C(F)(F)C(F)(F)F)=Nc2ccccc2N1,1.33%
14,O=C(NCc1ccccc1)C(c1cccnc1)N(C(=O)c1csnn1)c1ccc(F)cc1 (stereo not given),-4.58%
15,CCOc1ccc2nc(NCCNS(=O)(=O)c3ccccc3)c(C#N)cc2c1,25.7% (active)
16,CN(C)C(=O)c1ccc(NC(=O)c2ccccc2-c2ccccc2)cc1,-3.02%
17,CC(C)C(=O)N1c2ccccc2NC2=C(C(=O)CCC2)C1c1ccc(N(C)C)cc1 (stereo not given),21.8% (active)
18,COc1ccc(CCNC(=O)CS(=O)(=O)Cc2nc(-c3ccc(C)cc3)oc2C)cc1OC,-4.16%
19,Cc1cc(NC(=O)c2cc(-c3cccs3)on2)nn1Cc1ccc(Cl)cc1,9.8%
20,COc1ccc(C(=O)NC2CC(C)(C)Cc3c2cnn3-c2ccccc2)c(OC)c1 (stereo not given),0.758%
21,CCOc1ccc(NC(=O)Nc2cc(C)on2)cc1,43.6% (active)
22,Cc1occc1C(=O)NNC(=S)NCC(C)C,-3.12%
23,O=C(Nc1ccncc1)c1ccc([N+](=O)[O-])cc1Cl,-4.24%
24,C[C@H](NC(=O)C1CC(=O)N(c2ccc3c(c2)OCO3)C1)C(=O)NCc1ccco1 (stereo not given in full),1.48%

row,SMILES,max response
1,N#Cc1ccc(/C=C2\CCn3c2nc2cc(C(=O)O)ccc2c3=O)cc1,-2.31%
2,Cc1ccc(NC(=O)C(=O)NCc2ccco2)c(C)c1,41.1% (active)
3,O=C(CNC(=O)OCc1ccccc1)NC1CCCCNC1=O (stereo not given),1.1%
4,CCOCCCNc1nc(-c2ccccc2)nc2ccccc12,7.13%
5,CCCOc1ccc(Cc2c(O)nc(N)[nH]c2=O)cc1C,-2.37%
6,CCOc1ccc(N(C)S(=O)(=O)c2cnc[nH]2)cc1,-3.61%
7,Cc1cc(C)cc(C(=O)NC(CC(N)=O)c2ccc(N3CCC(N4CCCCC4)CC3)c([N+](=O)[O-])c2)c1 (stereo not given),-1.84%
8,CCOC(=O)c1ccccc1CN1C(=O)c2ccccc2S1(=O)=O,0.941%
9,O=C(O)c1cccc(S(=O)(=O)Nc2ccc(O)cc2Sc2nc3ccccc3s2)c1,4.69%
10,CCN1/C(=C\c2ccc3ccccc3[n+]2CC)Sc2cc(C)ccc21,1.19%
11,COC(=O)c1cc(NC(=O)C2C3C=CC(C3)C2C(=O)O)cc(C(=O)OC)c1 (stereo not given),-3.42%
12,Cc1ccccc1N1CCN(C2CCCN(C(=O)c3ocnc3C)C2)CC1 (stereo not given),1.48%
13,O=c1ccc2cc(S(=O)(=O)NCCCc3ccccc3)ccc2[nH]1,0.781%
14,CN1CCN(c2ccc(S(=O)(=O)N3CCCCC3)cc2NC(=O)Cc2ccccc2F)CC1,0.822%
15,CN(Cc1ccccc1)C(=O)C1CCCN(c2ncnc3c2nc2n3CCCCC2)C1 (stereo not given),-3.17%
16,Cc1ccc(C(=O)N/C(=C/C=C/c2ccccc2)C(=O)NCc2ccco2)cc1,13.9% (active)
17,COc1ccccc1OCCCC(=O)Nc1ccc2c(c1)OCCO2,32.1% (active)
18,Cc1cccc(C)c1NC(=O)c1ccc(CN2CCc3ccccc3C2)cc1,-1.05%
19,Fc1cccc(Cl)c1CSc1ccc(-c2ccco2)nn1,39% (active)
20,Cc1ccc(Nc2nc(N)nc(CN3CCN(Cc4ccccc4)CC3)n2)cc1Cl,-3.89%
21,CC(NC(=O)Nc1ccccc1)c1ccccc1 (stereo not given),14.1%
22,Cc1ccc(-c2noc(CN3CCN(Cc4ccccc4)CC3)n2)cc1,9.63%
23,O=C(CCN1C(=O)[C@@H]2Cc3ccccc3CN2C1=O)NCCc1ccccc1,-1.26%
24,CC(=O)Nc1ccc(S(=O)(=O)N2CCC(C(=O)NC3CC3)CC2)cc1,-6.68%

row,SMILES,max response
1,CCC(C)NC(=O)CSC1=Nc2ccccc2C2=NC(CCC(=O)NCc3ccco3)C(=O)N12 (stereo not given),0.985%
2,CC(C)(C)C1C/C(=C/c2ccco2)C(=O)/C(=C/c2ccco2)C1 (stereo not given),46.9% (active)
3,CC1=C(C(=O)OC(C)(C)C)C(c2ccc(Br)cc2)NC(=O)N1CCCC(=O)O (stereo not given),-2.28%
4,CC(=O)c1ccc(OCCN2CCOCC2)cc1,3.75%
5,C=CCc1cccc(/C=N/NC(=O)COc2ccc(-n3cnnn3)cc2)c1O,7.64%
6,COc1ccc(-c2noc(CN(C)S(=O)(=O)c3ccc(C)cc3)n2)cc1,-2.54%
7,Cc1cc(NC(=O)CN2CCCCC2C)nc2c1c(=O)oc1ccccc12 (stereo not given),0.268%
8,C=C(Br)Cn1c(CCCC)nc2ccccc21,3.99%
9,O=C(c1[nH]ncc1-c1ccc(Cl)cc1)C1CO1 (stereo not given),16.3%
10,CCN(CC)CCNc1nc(-c2ccc(OC(F)F)cc2)c(C)s1,-2.43%
11,CCc1cc(=O)oc2cc(C)cc(OCC(=O)N3CCC[C@@H]3C(=O)O)c12,-2.38%
12,CCOc1ccccc1NC(=S)N1CCN(c2cccc(C)c2C)CC1,-1.77%
13,Cc1ccc(CCNC(=O)c2ccc3nc4ccccc4c(=O)n3c2)cc1,4.5%
14,CN(/C(=N/S(=O)(=O)c1cccs1)c1ccccc1)c1ccc(O)cc1,11.5%
15,Nc1nc(NCC2CCCO2)nc(Nc2ccccc2F)c1[N+](=O)[O-] (stereo not given),-2.31%
16,Cc1ccc(C(=O)NNC(=O)OC(C)(C)C)c(Cl)c1,23.3% (active)
17,CC1CCCCC1NC(=O)CSc1nnc(-c2ccncc2)n1CCCN(C)C (stereo not given),-2.68%
18,Oc1ccc(-c2csc(Nc3cccnc3)n2)cc1,33.7% (active)
19,Cc1ccc(S(=O)(=O)/N=C(\CN2CCOCC2)N2CCOCC2)cc1,-4.56%
20,O=C(N/N=C/c1c[nH]c2ccccc12)c1ccccc1O,29.2% (active)
21,Cc1ccc(NNC(=O)C2CCC2)cc1C,-2.16%
22,COC(=O)Cn1cc(C(=O)c2cccs2)c2ccccc21,-0.264%
23,O=C(Nc1ccccc1)c1ccc2nsnc2c1,29.1% (active)
